Only a selection was taken, and hits are over-represented in it overall.
Dicer inh – inhibitors of Dicer pre-microRNA processing, primary screen, biochemical, cat-ELCCA, chemiluminescence. z-score at 25 µM. cat-ELCCA pre-miR-21 Dicer processing; active compounds read high. actives 6% (n = 47,000). Endoribonuclease Dicer (Homo sapiens), Q9UPY3. AID 1347074, 2019; in the data active = z-score above about 3, passing the limit was not always enough;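 also: higher signal means more uncleaved substrate so more Dicer inhibition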
Target sequence (Q9UPY3 whole entry, looked up): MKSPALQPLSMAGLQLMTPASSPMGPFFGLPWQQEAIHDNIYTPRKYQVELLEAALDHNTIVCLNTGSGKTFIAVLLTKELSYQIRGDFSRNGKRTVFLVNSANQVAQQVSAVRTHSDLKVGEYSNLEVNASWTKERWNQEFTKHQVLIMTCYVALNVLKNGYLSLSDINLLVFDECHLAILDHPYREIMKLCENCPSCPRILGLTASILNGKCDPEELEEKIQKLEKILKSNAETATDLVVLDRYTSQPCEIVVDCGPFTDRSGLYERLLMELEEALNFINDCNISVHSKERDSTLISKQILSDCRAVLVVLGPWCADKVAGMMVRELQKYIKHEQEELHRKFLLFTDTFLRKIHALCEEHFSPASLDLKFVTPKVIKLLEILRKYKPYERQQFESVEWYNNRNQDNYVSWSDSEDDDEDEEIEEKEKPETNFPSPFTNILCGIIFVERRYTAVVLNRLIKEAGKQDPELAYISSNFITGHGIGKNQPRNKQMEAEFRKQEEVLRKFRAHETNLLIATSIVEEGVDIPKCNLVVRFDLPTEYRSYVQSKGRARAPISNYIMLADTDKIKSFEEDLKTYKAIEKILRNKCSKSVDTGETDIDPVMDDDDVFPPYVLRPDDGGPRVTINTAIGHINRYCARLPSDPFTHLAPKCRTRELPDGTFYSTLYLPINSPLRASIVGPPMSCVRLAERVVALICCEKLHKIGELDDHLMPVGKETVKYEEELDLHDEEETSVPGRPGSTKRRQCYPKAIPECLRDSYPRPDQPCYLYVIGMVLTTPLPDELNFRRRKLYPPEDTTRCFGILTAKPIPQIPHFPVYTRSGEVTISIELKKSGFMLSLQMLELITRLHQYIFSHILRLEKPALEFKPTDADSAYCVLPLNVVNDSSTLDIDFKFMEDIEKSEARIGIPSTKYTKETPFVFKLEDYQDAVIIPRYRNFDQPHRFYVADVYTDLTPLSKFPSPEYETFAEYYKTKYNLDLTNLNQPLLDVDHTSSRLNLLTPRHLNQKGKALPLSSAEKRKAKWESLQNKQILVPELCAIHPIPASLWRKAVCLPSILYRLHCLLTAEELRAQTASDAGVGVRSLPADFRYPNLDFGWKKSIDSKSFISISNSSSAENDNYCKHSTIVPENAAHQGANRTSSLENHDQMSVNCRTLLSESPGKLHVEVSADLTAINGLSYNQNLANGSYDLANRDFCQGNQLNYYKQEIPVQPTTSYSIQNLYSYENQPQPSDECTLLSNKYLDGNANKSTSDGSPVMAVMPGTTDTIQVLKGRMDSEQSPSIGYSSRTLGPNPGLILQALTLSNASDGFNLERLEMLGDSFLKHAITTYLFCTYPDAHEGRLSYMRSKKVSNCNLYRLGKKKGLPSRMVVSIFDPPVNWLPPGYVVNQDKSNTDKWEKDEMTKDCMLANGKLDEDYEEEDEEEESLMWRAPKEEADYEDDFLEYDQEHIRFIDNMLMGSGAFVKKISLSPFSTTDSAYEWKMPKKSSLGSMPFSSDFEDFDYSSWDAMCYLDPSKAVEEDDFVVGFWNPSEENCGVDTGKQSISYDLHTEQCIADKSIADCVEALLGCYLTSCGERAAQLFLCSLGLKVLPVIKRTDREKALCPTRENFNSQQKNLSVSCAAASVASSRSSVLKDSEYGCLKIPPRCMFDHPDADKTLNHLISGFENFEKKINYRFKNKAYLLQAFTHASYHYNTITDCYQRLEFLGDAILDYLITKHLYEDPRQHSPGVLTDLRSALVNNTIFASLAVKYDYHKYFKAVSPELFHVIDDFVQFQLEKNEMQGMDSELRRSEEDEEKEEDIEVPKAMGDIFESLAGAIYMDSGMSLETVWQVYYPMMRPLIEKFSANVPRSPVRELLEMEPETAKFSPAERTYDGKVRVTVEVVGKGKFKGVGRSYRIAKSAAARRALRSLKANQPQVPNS
Large screens that a line does not name were inactive.

Cc1nn2c3c(cnc2c1-c1ccccc1)C(=O)CC(c1cccs1)C3 (configuration not stated)	none
O=C(O)CCCC(=O)N1CCc2c([nH]c3ccccc23)C1C(F)(F)F (configuration not stated)	none
O=C(c1cccc(Cl)c1)N(Cc1cccs1)C1CCS(=O)(=O)C1 (configuration not stated)	none
Cc1onc(-c2c(Cl)cccc2Cl)c1C(=O)N1CCC(C(=O)c2ccccc2)CC1	none
CCOC(=O)NC(=S)NCCCN1CC(C)OC(C)C1 (configuration not stated)	none
COc1cc(C)nc(-n2nc(C)cc2OC)n1	none
COCCN1C(=O)C(=O)/C(=C(\O)c2ccc(OC)cc2)C12C(=O)N(C)c1ccccc12 (configuration not stated)	none
O=S(=O)(c1ccc(Sc2ccc(S(=O)(=O)N3CCCC3)cc2)cc1)N1CCCC1	none
O=C(Nc1ccc(Cl)cc1)Nc1ccc(Br)c2cccnc12	none
COc1ccc(NC(=O)c2cc3n(n2)C(C(F)(F)F)CC(c2ccco2)N3)cc1 (configuration not stated)	none
CCOC(=O)c1sc(NC(=O)C2COc3ccccc3O2)c(C(=O)OCC)c1C (configuration not stated)	Dicer inh 3.3
COC(=O)C1=C(C)Nc2ncnn2C1c1cccc(F)c1 (configuration not stated)	none
CCCCc1ncc(/C=C2\C(=O)Nc3ccccc32)[nH]1	none
COc1ccc2c(c1OC)C(=O)N1c3ccccc3N=C(c3ccc(C)cc3)CC21 (configuration not stated)	none
CC1(C)Cc2c(sc3nc(-c4ccccc4)[nH]c(=O)c23)CO1	none
Cc1nn(C(=O)c2ccc(C(F)(F)F)cc2)c(C)c1Oc1ccc(Cl)cc1	none
CSc1nnc(SC)n1CCNC(=O)c1cccc(Cl)c1	none
CSc1nc(=O)c2cccnc2n1-c1ccc(C)cc1	none
Cc1ccnc(NS(=O)(=O)c2ccc(N3C(=O)C4CCCCC4C3=O)cc2)n1 (configuration not stated)	Dicer inh 8.06
O=C1C2C3C=CC(C3)C2C(=O)N1c1ccc(Cc2ccc(N3C(=O)C4C5C=CC(C5)C4C3=O)cc2)cc1 (configuration not stated)	none
CN(C)S(=O)(=O)c1ccccc1[N+](=O)[O-]	none
Cc1csc2c(N3CCSCC3)ncnc12	none
Clc1ccccc1-n1ncnc1-c1cccc(Br)c1	none
C[C@@H](NCCc1ccc(O)cc1)[C@@H](O)c1ccc(O)cc1	Dicer inh 9.7
CC1(C)CC(=O)C2=C(C1)Nc1nc(SCc3ccccc3)[nH]c(=O)c1C2c1ccc2c(c1)OCO2 (configuration not stated)	none
O=C1ON=C(c2ccccc2)/C1=C/c1ccc(Cl)cc1	none
O=C(c1cccnc1)N(c1ccc2oc(=O)sc2c1)S(=O)(=O)c1ccc(Br)cc1	Dicer inh 10.9
Cc1ccccc1CN1C(=O)C(O)(CC(=O)c2cccnc2)c2cc(Cl)ccc21 (configuration not stated)	none
Clc1ccc(Sc2nc(-c3ccccc3)ns2)cc1	none
COc1cc(C(=O)NS(=O)(=O)c2ccccc2C)ccc1Cc1cn(C)c2ccc(NC(=O)OC3CCCC3)cc12	Dicer inh 4.3
Nc1c(NCc2ccccc2)c(=O)c1=O	Dicer inh 3.3
N#C/C(=C\Nc1cc(Cl)cc(Cl)c1)S(=O)(=O)c1ccccn1	none
CCOC(=O)C1=C(C)Nc2nnnn2C1c1ccc(Cl)cc1 (configuration not stated)	none
CN1C(=O)C(O)(CC(=O)c2ccc3c(c2)CCCC3)c2ccccc21 (configuration not stated)	Dicer inh 3.3
COCCCn1c(-c2ccc(Cl)cc2)cc(-c2cccs2)c1-c1ccccc1	Dicer inh 3.3
C=CCn1c(SC)nc2sc3c(c2c1=O)CCCC3	none
O=C(O)c1cccnc1	none
N#Cc1c(-c2ccccc2)c(-c2ccccc2)nn(CC(=O)N/N=C/c2cccs2)c1=O	none
COc1ccc(NC(=O)CC(C)(C)CC(=O)O)cc1OC	none
NC(=O)COc1ccc(-c2noc(COc3ccc(Br)cc3)n2)cc1	none
CCN1C(=O)C(O)(CC(=O)c2cccs2)c2ccccc21 (configuration not stated)	none
COc1cccc(-c2nc(-c3ccccc3)no2)c1	none
CN(C)CCCN1C(=O)C(=O)/C(=C(\O)c2ccc(F)cc2)C12C(=O)N(C)c1ccccc12 (configuration not stated)	none
CS(=O)(=O)n1cc(C(=O)C(F)F)c2ccccc21	none
O=C(CCc1ccc(O)cc1)N/N=C/C=C/c1ccccc1	none
CCOC(=O)[C@@H](N)CCSC	none
CNc1ccc(Cl)cc1C(=O)Nc1nnc(C)s1	none
CCOC(=O)NC(=S)NCCC1CCNCC1	none
CCCCCCCSc1nnc(-c2ccccc2N)c(=O)[nH]1	none
CC(=O)N1N=C(c2ccc(Br)cc2)OC1c1ccc(F)cc1 (configuration not stated)	Dicer inh 3.17
CC(C)Sc1nc(N2CCCC2)c2c(c1C#N)CC(C)(C)OC2	none
c1cc2c(cc1CNCCCN1CCOCC1)OCO2	Dicer inh 5.8
CCC(=O)Oc1c(C)cc(O)c2ccccc12	none

Screens (PubChem)
